Structures are written as SMILES. Several values for one entry are separate records, joined by “and”; a condition that tells them apart may be missing. Equal values may be shown once. Results filed as inconclusive are left out. The source holds several records for some structures; these can differ, active in one and inactive in another. Activity calls are given as the source filed them. Calls come from the whole dose curve; as a rule, active = well fitted inhibition curve with a large enough effect in the repeat runs; inconclusive = weak or mixed curves; inactive = no such curve, though single readings can be large or run the other way.
% is set by controls: 0 for no effect and ±100 for the full control effect; potency is the fitted concentration of half-maximal effect.

Sequence of Cytochrome P450 2C19 (Homo sapiens) (P33261 whole entry, looked up): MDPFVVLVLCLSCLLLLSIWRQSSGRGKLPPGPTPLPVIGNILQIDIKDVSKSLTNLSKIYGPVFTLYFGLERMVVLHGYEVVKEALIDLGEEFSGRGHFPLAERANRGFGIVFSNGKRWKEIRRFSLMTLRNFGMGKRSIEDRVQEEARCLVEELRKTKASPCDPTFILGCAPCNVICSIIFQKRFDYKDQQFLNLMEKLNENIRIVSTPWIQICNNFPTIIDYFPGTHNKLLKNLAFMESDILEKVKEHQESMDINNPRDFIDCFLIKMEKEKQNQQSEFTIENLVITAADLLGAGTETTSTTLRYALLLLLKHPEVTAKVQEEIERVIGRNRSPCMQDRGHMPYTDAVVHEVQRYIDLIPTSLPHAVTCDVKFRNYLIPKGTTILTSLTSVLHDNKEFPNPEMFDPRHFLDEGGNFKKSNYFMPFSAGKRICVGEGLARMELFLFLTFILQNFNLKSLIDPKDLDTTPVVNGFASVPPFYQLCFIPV
Sequence of Cytochrome P450 2C9 (Homo sapiens) (P11712 whole entry, looked up): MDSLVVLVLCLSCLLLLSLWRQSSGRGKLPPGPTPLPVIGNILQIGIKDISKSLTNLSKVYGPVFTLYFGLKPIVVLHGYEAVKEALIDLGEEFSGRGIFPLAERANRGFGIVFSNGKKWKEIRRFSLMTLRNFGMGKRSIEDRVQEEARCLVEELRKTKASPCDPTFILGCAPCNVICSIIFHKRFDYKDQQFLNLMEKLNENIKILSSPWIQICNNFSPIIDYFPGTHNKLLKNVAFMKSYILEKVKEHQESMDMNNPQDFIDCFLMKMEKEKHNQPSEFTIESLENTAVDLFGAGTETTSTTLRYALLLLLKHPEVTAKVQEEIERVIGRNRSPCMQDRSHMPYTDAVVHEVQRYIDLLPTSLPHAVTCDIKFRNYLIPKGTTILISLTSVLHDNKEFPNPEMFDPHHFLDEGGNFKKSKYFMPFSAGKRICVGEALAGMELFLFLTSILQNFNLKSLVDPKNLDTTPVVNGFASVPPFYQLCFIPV

For one experiment, the target named is Cytochrome P450 2C19 (Homo sapiens) (UniProt P33261). Put plainly: Cytochrome P450 Family 2 Subfamily C Member 19 (CYP2C19) small molecule antagonists: luciferase reporter qHTS assay (AID 1671197). Note: nearly all actives have a fitted effect of over 65% in size. The following applies: P450-Glo CYP2C19 enzyme, luciferin luminescence, 1 h; series mostly up to 115 µM; activity change, negative = inhibition: at the top concentration. Put shortly:
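First, compounds are pinned into enzyme-substrate mix and held 10 min at room temperature. Second, NADPH regeneration solution is added and plates incubate 1 h at 37C. Third, detection reagent is added and luminescence read after 20 min.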
Background: In a reporter assay the amount or activity of a reporter protein is the signal.
Take `C=CCOC(=O)c1ccccc1C(=O)OCC=C`: the Potency is 1.56 µM (active) and 1.26 µM (active).

As for `O=S(=O)(O)c1ccc2ccccc2c1`, the Potency entry is “inactive”.

As to `CC1=CCC2CC1C2(C)C` (stereo unspecified), the Potency result is “inactive”.

For `C=C(C)C(=O)Nc1ccc(Cl)c(Cl)c1`, the Potency was 22.7 µM (active) and 31.6 µM (active).

`C=C(C)C(=O)O[C@H]1C[C@@H]2CC[C@@]1(C)C2(C)C`: the Potency was 17.7 µM (active) and inactive.

On to `O=c1[nH]c(=O)n([C@H]2CCCO2)cc1F`, for which the “activity change, negative = inhibition” value is -8.59% [at 52.9 µM] (inactive).

Take `Fc1ccc(Br)cc1`: the Potency is 71.7 µM (active) and inactive.

Regarding `CC(c1cc2ccccc2s1)N(O)C(N)=O` (stereo unspecified), the Potency is 31.7 µM (active).

With `O=c1[nH]c(=O)n([C@H]2C[C@H](O)[C@@H](CO)O2)cc1Br`, the Potency result is “inactive”.

Take `CC(C)(C)[C@@H](O)[C@@H](Cc1ccc(Cl)cc1)n1cncn1`: the Potency was 250 nM (active) and 159 nM (active).

For the compound `C/C=C1/CC2C=CC1C2` (stereo unspecified), the “activity change, negative = inhibition” value is -17.9% (inactive).

Consider `C#C[C@]1(O)CC[C@H]2[C@@H]3CCC4=CC(=O)CC[C@@H]4[C@H]3CC[C@@]21C`, for which the Potency was 5.03 µM (active) and 4.36 µM (active).

Turning to `C#CCN(C)Cc1ccccc1`, the “activity change, negative = inhibition” value was 3.17% [at 52.9 µM] (inactive).

With `CCCCCCCCCCCCOCCO`, the Potency was 25.2 µM (active) and inactive.

For `CCCCCOC(C)=O`, the Potency was 32.1 µM (active) and inactive.

For `O=C(CC(C(=O)OC1CCCCC1)S(=O)(=O)O)OC1CCCCC1` (stereo unspecified), the “activity change, negative = inhibition” value was 12.1% (inactive).

Consider `CCCCC(CC)COC(=O)C(C#N)=C(c1ccccc1)c1ccccc1` (stereo unspecified), for which the Potency is 7.1 µM (active).

In the case of `CC(=O)c1ccccc1`, the Potency is 41.4 µM (active) and inactive.

As for `O=C(OCCOCCOC(=O)c1ccccc1)c1ccccc1`, the Potency was 35.5 µM (active) and 39.9 µM (active).

As for `CC(=O)Nc1ccccc1`, the Potency was 71.3 µM (active) and inactive.

For `O=c1[nH]nnc2ccccc12`, the Potency entry was “inactive”.

Consider `O=C(O)[C@H](O)[C@@H](O)[C@H](O)[C@H](O)CO`, for which the Potency was 89.2 µM (active).

With `CCCCCCOCCO`, the Potency result was “inactive”.

Take `CSCCC=O`: the Potency is 75.8 µM (active) and 7.1 µM (active).

For `CCCCCC(N)=O`, the Potency result was “inactive”.

As for `OCCOCCOCCO`, the Potency result is “inactive”.

Turning to `CCCCC(CC)COC(=O)CS` (stereo unspecified), the Potency is 25.5 µM (active) and inactive.

As to `CCCCCCCCCCCCc1ccccc1`, the “activity change, negative = inhibition” value was 10.3% (inactive).

With `O=C(O)c1ccc2c(c1)C(=O)OC2=O`, the Potency entry is “inactive”.

The next experiment deals with Cytochrome P450 2C9 (Homo sapiens) (UniProt P11712). Put plainly: Cytochrome P450 Family 2 Subfamily C Member 9 (CYP2C9) small molecule antagonists: luciferase reporter qHTS assay (AID 1671198). Note: nearly all actives have a fitted effect of over 50% in size. The settings on record: P450-Glo CYP2C9 enzyme assay, luciferin luminescence; series mostly up to 115 µM; activity change, negative = inhibition: at the top concentration. Put shortly:
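CYP2C9 activity was measured with a P450-Glo proluciferin substrate. Enzyme–substrate mix was held with compound for 10 min at room temperature, then NADPH regeneration solution was added for 1 h at 37C. Luciferin product was read as luminescence.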
For the compound `C=CCOC(=O)c1ccccc1C(=O)OCC=C`, the Potency was 3.93 µM (active) and 5.64 µM (active).

On to `O=S(=O)(O)c1ccc2ccccc2c1`, for which the Potency result was “inactive”.

`CC(=O)OCC(=O)[C@@]12N=C(C)O[C@@H]1C[C@H]1[C@@H]3CCC4=CC(=O)C=C[C@]4(C)[C@H]3[C@@H](O)C[C@@]12C`: the “activity change, negative = inhibition” value was -19.6% [at 53 µM] (inactive).

In the case of `CC1=CCC2CC1C2(C)C` (stereo unspecified), the Potency entry is “inactive”.

With `C=CCNC(N)=S`, the “activity change, negative = inhibition” value is -0.28% [at 53 µM] (inactive).

As to `C=C(C)C(=O)Nc1ccc(Cl)c(Cl)c1`, the Potency was 36 µM (active) and 63 µM (active).

Regarding `C=C(C)C(=O)O[C@H]1C[C@@H]2CC[C@@]1(C)C2(C)C`, the “activity change, negative = inhibition” value was -6.94% (inactive).

Regarding `O=c1[nH]c(=O)n([C@H]2CCCO2)cc1F`, the Potency result is “inactive”.

Consider `Fc1ccc(Br)cc1`, for which the “activity change, negative = inhibition” value was -3.63% (inactive).

Regarding `CC(c1cc2ccccc2s1)N(O)C(N)=O` (stereo unspecified), the Potency is 71 µM (active).

Take `O=c1[nH]c(=O)n([C@H]2C[C@H](O)[C@@H](CO)O2)cc1Br`: the Potency entry was “inactive”.

On to `CC(=O)Nc1cccc(O)c1`, for which the Potency entry is “inactive”.

Regarding `CC(C)(C)[C@@H](O)[C@@H](Cc1ccc(Cl)cc1)n1cncn1`, the Potency was 11.2 µM (active) and 22.4 µM (active).

Consider `C/C=C1/CC2C=CC1C2` (stereo unspecified), for which the Potency result is “inactive and 39.9 µM (active)”.

Regarding `C#CCN(C)Cc1ccccc1`, the Potency result is “inactive”.

As for `CCCCCCCCCCCCOCCO`, the Potency is 39.9 µM (active).

Turning to `CCCCCOC(C)=O`, the Potency is 10 µM (active).

On to `O=C(CC(C(=O)OC1CCCCC1)S(=O)(=O)O)OC1CCCCC1` (stereo unspecified), for which the Potency is 40.1 µM (active) and 35.1 µM (active).

For the compound `CCCCC(CC)COC(=O)C(C#N)=C(c1ccccc1)c1ccccc1` (stereo unspecified), the Potency was 2.83 µM (active) and 3.09 µM (active).

Take `CC(=O)c1ccccc1`: the “activity change, negative = inhibition” value is -3.56% (inactive).

As for `O=C(OCCOCCOC(=O)c1ccccc1)c1ccccc1`, the Potency was 8.91 µM (active) and 14.2 µM (active).

As to `CC(=O)Nc1ccccc1`, the Potency result is “inactive”.

On to `O=c1[nH]nnc2ccccc12`, for which the Potency result was “inactive”.

Turning to `O=C(O)[C@H](O)[C@@H](O)[C@H](O)[C@H](O)CO`, the activity change, negative = inhibition was 3.47% [at 4.07 µM] (inactive).

For `CCCCCCOCCO`, the Potency result is “inactive”.

Consider `CSCCC=O`, for which the Potency is 35.6 µM (active).

As for `CCCCCC(N)=O`, the Potency entry was “inactive”.

Regarding `OC[C@H]1O[C@@](CO)(O[C@H]2O[C@H](CO)[C@@H](O)[C@H](O)[C@H]2O)[C@@H](O)[C@@H]1O`, the Potency result is “inactive”.

As to `OCCOCCOCCO`, the Potency result is “inactive”.

As to `CCCCC(CC)COC(=O)CS` (stereo unspecified), the Potency is 64.1 µM (active) and 71 µM (active).

Turning to `CCCCCCCCCCCCc1ccccc1`, the Potency result was “inactive”.

Consider `O=C(O)c1ccc2c(c1)C(=O)OC2=O`, for which the Potency entry was “inactive”.
